# Results taken from PubChem BioAssay AID624297 (National Center for Advancing Translational Sciences (NCATS), 2012).
# Values joined by “and” are separate entries in the source; they are usually repeats but may differ in a detail not shown here. Identical values can stand only once. Screen size: about 340,000 compounds; about 6,200 (1.8%) were called active. Not shown: some 10% with an inconclusive outcome. Calls follow the shape of the dose curve; as a rule, active = well fitted activation curve with a large enough effect; inconclusive = small, poorly fitted or top-dose-only effect; inactive = no such curve, though single readings can be large or run the other way. The list comes from a sample in which actives are over-represented; it also holds similar structures and randomly drawn compounds. Where a call stands in place of a potency, no number is given. Where a structure was tested more than once in an assay, its records may differ in their call.
# Assay: A quantitative high throughput screen for small molecules that induce DNA re-replication in SW480 colon adenocarcinoma cells. Also: nearly all actives have a fitted effect of over 55% in size.
# Settings: Hoechst DNA content imaging, 48 h; series mostly up to 46.1 µM
# Method in brief: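 Hoechst fluorescence of nuclei (405 nm excitation, 500-530 nm emission) measured by plate-scanning imager after 48 hr compound exposure at 37 C; re-replication scored as increased number of nuclei with elevated intensity.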
# Potency is read from the fitted curve at half-maximal effect.
SMILES,Potency,re-replication activation
C=CC[C@H](CC(=O)N(CCO)Cc1ccccc1)C(=O)N[C@@H](COC(=O)[C@@H](CC=C)Cc1ccc(F)cc1)Cc1ccccc1,inactive,–
Cc1ccc(NC(=O)C2CCC(C(C)(C)C)CC2)cc1S(=O)(=O)N1CCOCC1 (stereo unspecified),14.6 µM (active),–
CCCC(O)(c1ccccc1)C(c1ccccc1)c1ccccn1 (stereo unspecified),inactive,–
COc1ccc(NC(=O)/C(N=Nc2cccc(S(=O)(=O)Nc3ccc(SC(F)F)cc3)c2)=C(\C)O)cc1,inactive,–
CN(C)c1ccc(/C=N/Nc2cc(N3CCOCC3)nc(N3CCOCC3)n2)cc1,inactive,–
CCN1CCN(C(=O)CSc2ccc(C)cc2)CC1,inactive,–
COC(=O)Cc1csc(/N=C/c2c(O)n(-c3cccc(C(F)(F)F)c3)c(=O)c3ccccc23)n1,inactive and 11.6 µM (active),–
COc1cc(Cl)c(C)cc1NC(=O)CSc1nnc(CN2CCCC2)o1,inactive,–
COC1=CC(=O)OC(C)(c2ccccc2)C1 (stereo unspecified),inactive,–
COC(=O)C1CC2=C(CC(C)(C)CC2=O)N(c2ccccc2)C1=O (stereo unspecified),inactive,–
O=C1c2ccccc2[C@@H]2C[C@@H](O)[C@H](Nc3ccccc3Cl)CCN12,inactive,–
COc1ccc(C(C[N+](=O)[O-])n2nc(C)cc2C)cc1 (stereo unspecified),5.8 µM (active),–
CCC1=Nc2cc(C(=O)NCCCN3CCOCC3)ccc2Sc2ccc(Br)cc21,inactive,–
O=c1oc2ccccc2c(=O)c2ccccc12,inactive,–
S=C(NCC1COc2ccccc2O1)Nc1ccc(Br)cc1 (stereo unspecified),inactive,–
CC(NC(=O)C(=O)NN=C1CCC(C(C)(C)C)CC1)c1ccccc1 (stereo unspecified),0.731 µM (active),–
O=C(NNc1nc(N2CCCC2)nc(N2CCCC2)n1)c1ccccc1,inactive,–
CCCCN(C(=O)c1cccc(N2C(=O)c3ccccc3C2=O)c1)c1c(N)n(CCCC)c(=O)[nH]c1=O,inactive,–
O=C(NCc1cccs1)c1cc(-c2ccccn2)nc2ccc(Br)cc12,inactive,–
O=C1OC(Cc2ccccc2)C(c2ccccc2)C1=O (stereo unspecified),inactive,–
Cc1cc2c(cc1C)NC1(C[C@H]3CCC(=O)N4CC[C@@H](C1)[C@@H]34)C(=NC(C)(C)CC(C)(C)C)N2 (stereo partly specified),inactive,–

SMILES,Potency,re-replication activation
O=C(Nc1nnc(Cc2ccc(Cl)cc2)s1)c1cccnc1,18.4 µM (active),–
O=[N+]([O-])c1ccccc1S(=O)(=O)Nc1cccc2cccnc12,13 µM (active),–
O=C(CN1C(=O)/C(=C\c2ccccc2F)SC1=S)Nc1nc2ccccc2s1,inactive,–
O=C1/C(=C\c2cccnc2)CN(Cc2ccccc2)C/C1=C\c1cccnc1,0.13 µM (active),–
O=C(CN1C(=O)C2C3CCC(C3)C2C1=O)Oc1ccc2ccccc2c1 (stereo unspecified),inactive,–
Cc1cc(OCCCC(=O)Nc2cc(S(=O)(=O)N3CCOCC3)ccc2N2CCOCC2)ccc1Cl,inactive,–
O=C(CC1Nc2ccccc2NC1=O)Nc1ccccc1 (stereo unspecified),12.6 µM (active),–
O=C1CN(C(=O)COC(=O)/C=C/c2ccc(F)cc2)c2ccccc2N1,inactive,–
COc1cccc(NC(=O)CN(C)CC(=O)c2c(N)n(Cc3ccccc3)c(=O)n(C)c2=O)c1,inactive,–
NNC(=O)c1ccc(Cl)cc1Cl,inactive,–
CC(=O)NC(=O)c1ccccc1O,inactive,–
CCOc1cccc(=O)c2c(C)n(CC3CCCO3)c(C)c12 (stereo unspecified),inactive,–
COc1cc(NC(=O)COC(=O)c2ccc([N+](=O)[O-])s2)cc(OC)c1OC,inactive,–
COc1cccc(CNC(=O)C(=O)NCCC2CCCCN2S(=O)(=O)c2ccc(C)cc2)c1 (stereo unspecified),15.8 µM (active),–
CC1CC(C)CN(CC(=O)N2c3ccccc3CCc3ccccc32)C1 (stereo unspecified),inactive,–
Cc1cccc(OCC(=O)OCC(=O)Nc2ccc(Cl)cn2)c1,inactive,–
NS(=O)(=O)c1cccc(NC(=O)COC(=O)c2cc([N+](=O)[O-])ccc2N2CCCC2)c1,inactive,–
C[C@H](CO)N1C[C@H](C)[C@H](CN(C)CC2CC2)Oc2ccc(NC(=O)CCN3CCOCC3)cc2C1=O,inactive,–
CNC[C@H]1Oc2c(NC(=O)C3CCCCC3)cccc2C(=O)N([C@H](C)CO)C[C@@H]1C,–,4.46% [at 9.22 µM] (inactive)
CN(C)C(=O)CCc1ccc2c3c([nH]c2c1)[C@]1(CCC2CCCC2)[C@@H](C(=O)N2CCOCC2)C[C@H](CC(=O)NCc2ccco2)C(=O)N1CC3,–,19.7% [at 9.22 µM] (inactive)
COc1cccc(CNC(C)C(=O)Nc2ccc(S(=O)(=O)N3CCCC3)cc2)c1 (stereo unspecified),inactive,–

SMILES,Potency,re-replication activation
COc1cc(OC)cc(-c2cc3ccc(F)cc3cn2)c1,inactive,–
Cn1c(=S)sc2ccc3ccccc3c21,inactive,–
O=C(NNC(=O)C1CCCC1)c1ccc(F)cc1,inactive,–
Cc1cccc(N(C)C(=O)c2cc3c(=O)[nH]c4ccc(C)cc4c3s2)c1,9.2 µM (active),–
CN1CCN(CCCNC(=O)c2ccc(/C=C3\Oc4ccccc4N(Cc4ccc(Cl)cc4)C3=O)cc2)CC1,inactive,–
COc1ccc(CCNC(=O)COc2cc(C)cc3oc(=O)c(C)c(C)c23)cc1OC,inactive,–
CCCCCCOc1ccc(OC(=O)c2cccnc2)cc1,8.2 µM (active),–
COc1ccccc1N1CCN(C(=O)c2cc(=O)c3cc(C)ccc3o2)CC1,inactive,–
COC(=O)c1c(CCl)noc1C(=O)NC(C)C,20.6 µM (active),–
COC1=NC2=NCCN2C(OC)=N1,inactive,–
Cn1nc(-c2ccccc2)c(CO)c1Sc1ccccc1,inactive,–
CN(C)C(=O)CCc1ccc2c3c([nH]c2c1)[C@]1(CCc2ccccc2)[C@@H](C(=O)N2CCCCC2)C[C@H](CC(=O)NCCC2=CCCCC2)C(=O)N1CC3,inactive,–
CCOc1ccccc1NC(=O)CCc1ccc(C)o1,inactive,–
CN(C)CCNC(=O)c1[nH]nc2c1CCc1ccccc1-2,inactive,–
COCC(=O)N=Nc1c(O)[nH]c2ccccc12,inactive,–
CC(C)C[C@H]1CN([C@@H](CC(C)C)CN2CCC[C@@H]2CN2C(=O)C(=O)NC[C@@H]2Cc2ccccc2)C(=O)C(=O)N1CCc1ccccc1,inactive,–
CCOC(=O)[C@@H]1[C@H]2COc3ccc(Br)cc3[C@H]2N2C(=O)N(c3ccc(C)cc3)C(=O)[C@@]12C,inactive,–
N#Cc1c(-c2ccccc2)cc(-c2ccccc2)nc1SCC(=O)O,inactive,–
O=C1c2cccc3cc(Br)cc(c23)C(=O)N1Nc1ccccc1,–,-1.37% [at 9.22 µM] (inactive)
